Assay [1] in a line: Confirmatory screen GU Rhodamine qHTS for Zika virus inhibitors qHTS (AID 1347157). Further: nearly all actives have a fitted effect of over 70% in size. Further: potency means the concentration at half of the fitted maximal effect. Put shortly:
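Noncovalent NS2B hydrophilic domain/NS3 protease complex (25 nM final) in 10 mM Tris-HCl pH 8.0, 0.01% Tween 20, preincubated 15 min with compounds (up to 114 microM), then 1.5 microM Rhodamine110 substrate. Fluorescence change over 15 min fitted to 4-parameter Hill.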
(Quantitative high-throughput screening tests each substance at several concentrations.)

The nature of assay [2]: ZIKV-mCherry secondary qHTS for Zika virus inhibitors (AID 1347158). Further: potency means the concentration at half of the fitted maximal effect. Summed up: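 Vero cells, 5,000/well, plated overnight at 37 °C, then compound added and infected with recombinant ZIKV-mCherry at MOI 1 for 48-72 h. PFA-fixed, Hoechst nuclear stain, high-content imaging; cells with mCherry intensity above 450 RFU scored infected, reported as percent infection.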
Assay [3] relates to Zika virus NS2B-NS3 protease (unlinked complex). Briefly: Primary screen GU Rhodamine qHTS for Zika virus inhibitors: Unlinked NS2B-NS3 protease assay (AID 1347159). Further: nearly all actives have a fitted effect of over 60% in size. Further: potency means the concentration at half of the fitted maximal effect. Put shortly: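 Compounds, tested up to 114 microM, were incubated for 15 minutes with 25 nM unlinked NS2B-NS3 protease at pH 8.0. Cleavage of 1.5 microM Rhodamine110 substrate was then followed by fluorescence for 15 minutes.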

Assay [4] has as its system Zika virus NS2B-NS3 protease (linked construct). Description: Primary screen NINDS Rhodamine qHTS for Zika virus inhibitors (AID 1347160). Further: nearly all actives have a fitted effect of over 55% in size. Further: potency means the concentration at half of the fitted maximal effect. Summed up:
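Percent inhibition, normalized to uninhibited and enzyme-free controls, is fitted to a 4-parameter Hill equation. Fluorescence change comes from a 15-min cleavage of 1.5 microM bis-peptide Rhodamine110 substrate by 25 nM linked NS2B-NS3 at room temperature.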

Assay [5] in a line: Confirmatory screen NINDS Rhodamine qHTS for Zika virus inhibitors (AID 1347161). Further: nearly all actives have a fitted effect of over 60% in size. Further: potency means the concentration at half of the fitted maximal effect. Put shortly: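 Each compound, titrated, sat 15 min with 25 nM linked protease before 1.5 microM Rhodamine110 substrate went in. Fluorescence gain over the next 15 min, in pH 8.0 Tris with Tween 20, gave Hill-fitted curves.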
Assay [6] deals with Zika virus NS2B-NS3 protease (linked). Briefly: 384 well plate NINDS AMC confirmatory qHTS for Zika virus inhibitors (AID 1347163). Further: potency means the concentration at half of the fitted maximal effect; nearly all actives have a fitted effect of over 50% in size. Summed up:
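Linked protease 5/30/60 nM final; cpds up to 1 mM final, ~15 min preinc. Substrate Ac-VKTGKR-AMC 30 microM final. RT, dark, 25 min; FI ex 355/em 460; normalized to no-enzyme/no-inhibitor ctrls.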

The subject of assay [7] is Zika virus NS2B-NS3 protease (linked construct). Description: 384 well plate NINDS Rhodamine confirmatory qHTS for Zika virus inhibitors (AID 1347164). Further: potency means the concentration at half of the fitted maximal effect; nearly all actives have a fitted effect of over 65% in size. Put shortly: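 Cleavage of Ac-LKRR-Rhodamine 110 (10 microM final) by linked protease (final 5, 30 or 60 nM) was followed as fluorescence at 485/538 nm after 25 min, room temperature, dark. Compounds preincubated ~15 min.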

Assay [8] is described as follows: qHTS of pediatric cancer cell lines to identify multiple opportunities for drug repurposing: Primary screen for LAN-5 cells (AID 1347100). Further: potency means the concentration at half of the fitted maximal effect. Put shortly:
(§1)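 Viability after 48 h compound treatment at 37C, 500-1,000 cells/well, read as ATP luminescence with CellTiter-Glo. Primary screens used 11-point (MIPE, 0.78 nM-46 µM) or 8-point (NPC, 0.59 nM-46 µM) final concentrations; follow-up screens used 11-point dilutions.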

Assay [9] in a line: qHTS of pediatric cancer cell lines to identify multiple opportunities for drug repurposing: Primary screen for BT-12 cells (AID 1347101). Further: nearly all actives have a fitted effect of over 25% in size. Put shortly: (§2)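 Cells (500-1,000/well) rested 5 h, then received compounds for 48 h; metabolically active cells were measured by CellTiter-Glo luminescence. Final concentrations spanned up to 46 µM (MIPE, 11-point) or 0.59 nM-46 µM (NPC, 8-point) in primary screens, 11-point in follow-ups.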

A short description of assay [10]: qHTS of pediatric cancer cell lines to identify multiple opportunities for drug repurposing: Primary screen for Rh18 cells (AID 1347102). Further: nearly all actives have a fitted effect of over 65% in size. Summed up: as §1
A short description of assay [11]: qHTS of pediatric cancer cell lines to identify multiple opportunities for drug repurposing: Primary screen for OHS-50 cells (AID 1347103). Further: nearly all actives have a fitted effect of over 40% in size. Summed up:
as §2

The nature of assay [12]: qHTS of pediatric cancer cell lines to identify multiple opportunities for drug repurposing: Primary screen for RD cells (AID 1347104). Further: nearly all actives have a fitted effect of over 55% in size. Summed up:
(§3)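 Primary screen of approved and investigational compounds on cells in growth media at 37 degrees C, 5% CO2. MIPE set at 11-point and NPC set at 8-point dilutions; viability scored by ATP-based luminescence at 48 hours.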

A short description of assay [13]: qHTS of pediatric cancer cell lines to identify multiple opportunities for drug repurposing: Primary screen for MG 63 (6-TG R) cells (AID 1347105). Further: nearly all actives have a fitted effect of over 50% in size. Summed up:
as §3

The nature of assay [14]: qHTS of pediatric cancer cell lines to identify multiple opportunities for drug repurposing: Primary screen for control Hh wild type fibroblast cells (AID 1347106).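 Further: series mostly up to about 46 µM; a drop in luminescence marks cytotoxicity and a rise apparent proliferation; nearly all actives have a fitted effect of over 55% in size.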 Summed up:
as §1

Assay [15] can be described thus: qHTS of pediatric cancer cell lines to identify multiple opportunities for drug repurposing: Primary screen for Rh30 cells (AID 1347107). Further: series mostly up to about 46 µM; nearly all actives have a fitted effect of over 75% in size. Summed up: as §1
Assay [16] is described as follows: qHTS of pediatric cancer cell lines to identify multiple opportunities for drug repurposing: Primary screen for Rh41 cells (AID 1347108).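 Further: series mostly up to about 46 µM; luminescence drop marks cytotoxic hits; nearly all actives have a fitted effect of over 70% in size.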 Put shortly:
as §3

Assay [17] deals with Zika virus NS2B-NS3 protease. Briefly: Primary screen GU AMC qHTS for Zika virus inhibitors (AID 1347154). Further: nearly all actives have a fitted effect of over 70% in size. Further: potency means the concentration at half of the fitted maximal effect. Summed up:
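Unlinked Zika NS2B hydrophilic domain–NS3 protease complex at 25 nM in 10 mM Tris-HCl pH 8.0, 0.01% Tween 20, with an AMC peptide substrate. Fluorescence change (340/450 nm) over 15 min at room temperature, normalized to controls, fitted to 4-parameter Hill.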

The next assay concerns the target Furin (Homo sapiens) (UniProt P09958). Description: Furin counterscreen qHTS for Zika virus inhibitors (AID 1347149). Further: potency means the concentration at half of the fitted maximal effect; nearly all actives have a fitted effect of over 70% in size. Put shortly:
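Fluorogenic cleavage of BOC-RVRR-AMC (2 microM final, Km ~15 µM) was monitored (ex 340, em 450 nm) at 37C after 15 min RT preincubation of 5 nM furin with compounds in HEPES pH 7.0 buffer with CaCl2 and Triton X-100. Percent inhibition was fitted to a 4-parameter Hill curve.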

The test system of assay [18] is Zika virus NS2B-NS3 protease (linked construct). Description: Confirmatory screen NINDS AMC qHTS for Zika virus inhibitors (AID 1347152). Summed up:
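Concentration-response confirmation used the NINDS linked protease (NS2B hydrophilic domain joined to NS3 protease domain), 1 nM, with a 15-min compound preincubation. Substrate, Nle-KRR-AMC at 10 microM, was read by UV fluorescence before and after 15 min.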

SMILES strings stand for the structures. Results filed as inconclusive are left out. Active and inactive are the calls of the source. The call rests on the fitted dose curve; in most records, active means well fitted curve in the direction sought with a large enough effect; inconclusive means small, poorly fitted or top-dose-only effect, or another doubt; inactive means no such curve, though single readings can be large; an effect the other way counts as inactive or inconclusive.

Furin (Homo sapiens), sequence (P09958 whole entry, looked up): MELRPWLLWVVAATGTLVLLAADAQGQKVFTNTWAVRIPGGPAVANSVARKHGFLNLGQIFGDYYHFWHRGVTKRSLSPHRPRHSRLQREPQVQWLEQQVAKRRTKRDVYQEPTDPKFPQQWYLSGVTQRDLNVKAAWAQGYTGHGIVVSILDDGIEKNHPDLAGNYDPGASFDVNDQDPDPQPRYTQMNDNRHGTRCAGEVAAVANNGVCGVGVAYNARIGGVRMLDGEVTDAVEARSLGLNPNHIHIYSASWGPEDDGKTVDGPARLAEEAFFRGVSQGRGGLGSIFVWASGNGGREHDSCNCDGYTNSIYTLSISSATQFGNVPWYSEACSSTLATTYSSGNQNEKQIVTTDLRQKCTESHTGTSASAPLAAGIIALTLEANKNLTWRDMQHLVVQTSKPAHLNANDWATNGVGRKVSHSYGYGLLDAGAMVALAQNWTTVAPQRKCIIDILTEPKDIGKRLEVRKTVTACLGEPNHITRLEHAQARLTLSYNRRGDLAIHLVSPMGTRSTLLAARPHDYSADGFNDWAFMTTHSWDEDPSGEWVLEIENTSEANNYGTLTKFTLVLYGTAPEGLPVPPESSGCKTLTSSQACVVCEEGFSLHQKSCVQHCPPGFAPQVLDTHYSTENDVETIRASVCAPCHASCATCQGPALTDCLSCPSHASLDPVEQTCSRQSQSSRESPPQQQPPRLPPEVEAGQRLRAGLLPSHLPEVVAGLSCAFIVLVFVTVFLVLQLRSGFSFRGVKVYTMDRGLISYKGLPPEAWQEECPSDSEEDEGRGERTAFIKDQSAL

`CC1(C)CC2=C3C=CC4C5(C)CCC(O)C(C)(C)C5CCC4(C)C3(C)CCC2(C)C(O)C1` (stereo unspecified): the Potency in [1] was 13.6 µM (active); in assay [3], 15.8 µM (active); in assay [4] it was 8.91 µM (active); in assay [5] it was 10.8 µM (active). Moreover, the Potency result in assay [2] was “inactive”.
With `COc1ccc(Cl)c(Nc2nc3ccccc3nc2NS(=O)(=O)c2cccc(NC(=O)C(C)(C)N)c2)c1`, the Potency is 5.55 µM (active) in [1]; 15.8 µM (active) in [2]; 7.94 µM (active) in assay [3]; 5.01 µM (active) in assay [4]; 5.55 µM (active) in assay [5]; 2.51 µM (active) in assay [6]. For the same compound, the Potency in assay [7] was 3.98 µM (active).
Regarding `O=C(O)c1c(O)c(-c2ccccc2)nc2ccccc12`, the Potency result in [8] and in assay [17] was “inactive” in each case. Also, the compound was called inactive in [9], in assay [10], in assay [11], in [12], in [13] and in assay [14]. Also, the compound was classed as inactive in [15] and in assay [16].
`CC#CC(=O)N1CCC[C@H]1c1nc(-c2ccc(C(=O)Nc3ccccn3)cc2)c2c(N)nccn12`: the Potency result in assay [3] is “inactive”.
As for `Nc1ccccc1N`, the Potency in assay [8] is 17.2 µM (active). In addition, the compound was called inactive in [13] and in assay [14]. Besides, the Potency result in assay [17] was “inactive”.
For `O=C1NC(Cc2c[nH]c3ccccc23)C(=O)NC1Cc1c[nH]c2ccccc12` (stereo unspecified), the Potency entry in assay [3] is “inactive”.
Turning to `CC(C)CCC(=O)CC1c2ccccc2C(=O)N1c1ccc2ccc(Cl)nc2n1` (stereo unspecified), the Potency result in assay [3] is “inactive”.
Consider `CCC(C(=O)O)c1ccc(N2Cc3ccccc3C2=O)cc1` (stereo unspecified), for which the Potency entry in [8] and in assay [17] was “inactive” in each case. Besides, the call in assay [9], in [10], in assay [11], in assay [12], in [13] and in assay [14] was inactive. Moreover, the compound was called inactive in assay [15] and in assay [16].
As to `CC(C)(C)Nc1nc2cc(Cl)c(Cl)cc2nc1S(C)(=O)=O`, the Potency result in assay [1], in assay [4] and in assay [5] was “inactive” each time. Moreover, the Potency in [3] was 89.1 µM (active).
Regarding `O=C(O)c1ccccc1NCCc1ccccc1`, in assay [8], the Potency result was “inactive”. In addition, the call in assay [9], in [10], in assay [11], in assay [12], in assay [13] and in assay [14] was inactive. In addition, the compound was classed as inactive in assay [15] and in assay [16]. Moreover, the Potency in [17] was 31.6 µM (active).
For the compound `CCc1c(-c2ccccc2)c(-c2ccccc2)nn1-c1ccccc1-c1cccc(OCC(=O)O)c1`, the Potency with Furin (Homo sapiens) was 30.4 µM (active); in [18] it was 13.9 µM (active); in assay [1], 3.12 µM (active); in assay [3], 6.31 µM (active); in [4] it was 3.55 µM (active); in assay [5], 3.12 µM (active). For the same compound, the Potency was 3.98 µM (active) in assay [6] and 2.51 µM (active) in assay [7].

For the origin of these results see PubChem BioAssay (NCATS).
